Compounds without any hit were thinned out: in the full panel of roughly 79,000, 15% have a hit. Unmarked numbers belong to inactive results. Activity calls are given as the source filed them. Rule as the data show it: active = growth inhibition above about 70%; inactive = the rest.
Tests used:
[1] = NCI Yeast Anticancer Drug Screen. Data for the mec2-1 strain (AID 157); settings: S. cerevisiae mec2-1 strain, active compounds read high
Summary of the method: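 Cells of the genetically defined mec2-1 yeast strain are incubated with test compound. Inhibition of growth is calculated against vehicle-treated controls.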

[2] = NCI Yeast Anticancer Drug Screen. Data for the sgs1 mgt1 strain (AID 161);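 also: 0% = growth of cultures given vehicle only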; settings: S. cerevisiae sgs1 mgt1 strain, active compounds read high
Summary of the method: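 Genetically altered yeast, compound exposure, growth inhibition relative to vehicle.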

[3] = NCI Yeast Anticancer Drug Screen. Data for the CLN2oe strain (AID 163);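 also: 0% = growth of vehicle-only control cultures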; settings: S. cerevisiae CLN2oe strain, active compounds read high
Summary of the method: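 Strain altered in cell-cycle control, incubated with compound; growth compared to solvent-treated controls.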

[4] = NCI Yeast Anticancer Drug Screen. Data for the cln2 rad14 strain (AID 165);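 also: 0% = growth equal to vehicle treated cultures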; settings: S. cerevisiae cln2 rad14 strain, active compounds read high
Summary of the method: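 The screen exposed genetically defined yeast (cln2 rad14) to test compounds and scored growth inhibition relative to vehicle-treated controls.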

[5] = NCI Yeast Anticancer Drug Screen. Data for the bub3 strain (AID 167); settings: S. cerevisiae bub3 mutant strain, active compounds read high
Summary of the method: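 Whole-cell yeast assay. The mutant strain was incubated with compounds, and growth inhibition was determined by comparison with vehicle-treated cells.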

[6] = NCI Yeast Anticancer Drug Screen. Data for the wt2 strain (AID 169);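 also: 0% = growth of vehicle-treated yeast cultures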; settings: S. cerevisiae wt2 strain growth inhibition, active compounds read high
Summary of the method: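 Steps: yeast strain treated with compound; growth recorded; inhibition calculated relative to cultures given vehicle alone.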

[7] = NCI Yeast Anticancer Drug Screen. Data for the mlh1 strain (AID 171);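 also: 0% = growth of vehicle-treated control cultures of the same strain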; settings: S. cerevisiae mlh1 strain growth inhibition, active compounds read high
Summary of the method: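 Yeast screen: mutant strain plus compound, growth scored against vehicle control wells.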

[8] = NCI Yeast Anticancer Drug Screen. Data for the sgs1 strain (AID 173);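 also: 0% = growth of vehicle-only control cultures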; settings: S. cerevisiae sgs1 mutant, active compounds read high
Summary of the method: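 Inhibition of yeast growth served as the measure. The mutant strain was treated with each compound, and growth was normalised to cultures receiving vehicle alone.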

[9] = NCI Yeast Anticancer Drug Screen. Data for the mlh1 rad18 strain (AID 175); settings: S. cerevisiae mlh1 rad18 strain growth inhibition, active compounds read high
Summary of the method: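 Compound-treated yeast growth, normalised to vehicle controls. Strain bears defined DNA repair mutations.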

[10] = NCI Yeast Anticancer Drug Screen. Data for the rad18 strain (AID 177); settings: S. cerevisiae rad18 mutant growth inhibition, active compounds read high
Summary of the method: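 Inhibition values reflect reduced yeast growth compared with vehicle-treated controls, using a strain engineered with a DNA damage repair defect.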

[11] = NCI Yeast Anticancer Drug Screen. Data for the rad52 strain (AID 147);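 also: 0% = growth of vehicle-treated control cultures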; settings: S. cerevisiae rad52 mutant growth inhibition, active compounds read high
Summary of the method: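 Genetically altered yeast (DNA damage repair defect) treated with compound; inhibition calculated relative to vehicle.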

[12] = NCI Yeast Anticancer Drug Screen. Data for the wt1 strain (AID 149);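 also: 0% = growth of vehicle-treated wt1 cultures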; settings: S. cerevisiae wt1 strain (SPY 50644) growth inhibition, active compounds read high
Summary of the method: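 Measured: growth of wt1 yeast under compound versus vehicle treatment, reported as inhibition.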

[13] = NCI Yeast Anticancer Drug Screen. Data for the rad50 strain (AID 155);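 also: 0% = growth of vehicle-only cultures of the same strain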; settings: S. cerevisiae rad50 strain growth inhibition, active compounds read high
Summary of the method: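 Growth of the mutant yeast was measured after compound exposure and referenced to vehicle-treated cultures.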

[14] = NCI Yeast Anticancer Drug Screen. Data for the rad14 strain (AID 159);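 also: 0% = growth of vehicle-treated control cultures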; settings: S. cerevisiae rad14 strain growth inhibition, active compounds read high
Summary of the method: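 Here, inhibition of yeast growth was measured after compound exposure, using a strain with a genetic defect in DNA damage repair and vehicle-treated cultures as the reference.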

[15] = at 5.0 µM (retest, dose inferred, filed as 0.5)
[16] = at 50.0 µM (retest, dose inferred, filed as 5.0)

CC(=O)OCC1OC(O[C@H]2C=C[C@@H](C(=O)OCc3ccccc3)n3c(=O)n(-c4ccccc4)c(=O)n32)C(OC(C)=O)C(OC(C)=O)C1OC(C)=O (stereo partly specified)
growth inhibition ([1]; at 100.0 µM): 59%
growth inhibition [2, 15]: 29%
growth inhibition [2, 16]: 78% (active)
growth inhibition ([2]; at 50.0 µM): 71% (active)
growth inhibition ([3]; at 1.2 µM): 10%
growth inhibition ([3]; at 3.7 µM): 22%
growth inhibition ([3]; at 11.0 µM): 24%
growth inhibition ([3]; at 33.0 µM): 58%
growth inhibition ([3]; at 100.0 µM): 82% (active)
growth inhibition [4, 15]: 13%
growth inhibition [4, 16]: 33%
growth inhibition ([4]; at 50.0 µM): 53.6%
growth inhibition ([5]; at 1.2 µM): -30%
growth inhibition ([5]; at 3.7 µM): -18%
growth inhibition [5, 15]: 28%
growth inhibition ([5]; at 11.0 µM): -27%
growth inhibition ([5]; at 33.0 µM): 24%
growth inhibition [5, 16]: 80% (active)
growth inhibition ([5]; at 50.0 µM): 75.1% (active)
growth inhibition ([5]; at 100.0 µM): 76% (active)
growth inhibition ([6]; at 1.2 µM): -36%
growth inhibition ([6]; at 3.7 µM): -18%
growth inhibition ([6]; at 11.0 µM): 19%
growth inhibition ([6]; at 33.0 µM): 98% (active)
growth inhibition ([6]; at 100.0 µM): 97% (active)
growth inhibition ([7]; at 1.2 µM): -17%
growth inhibition ([7]; at 3.7 µM): -2%
growth inhibition ([7]; at 11.0 µM): -23%
growth inhibition ([7]; at 33.0 µM): 39%
growth inhibition ([7]; at 100.0 µM): 70% (active)
growth inhibition ([8]; at 1.2 µM): -9%
growth inhibition ([8]; at 3.7 µM): -15%
growth inhibition ([8]; at 11.0 µM): -8%
growth inhibition ([8]; at 33.0 µM): 50%
growth inhibition ([8]; at 100.0 µM): 77% (active)
growth inhibition [9, 15]: 70% (active)
growth inhibition [9, 16]: 93% (active)
growth inhibition ([9]; at 50.0 µM): 28.9%
growth inhibition ([10]; at 1.2 µM): -6%
growth inhibition ([10]; at 3.7 µM): 3%
growth inhibition ([10]; at 11.0 µM): 7%
growth inhibition ([10]; at 33.0 µM): 59%
growth inhibition ([10]; at 100.0 µM): 76% (active)

COc1ccc2oc(-c3ccc(Cl)cc3)c(N3CCN(C)CC3)c2c1
growth inhibition ([11]; at 1.2 µM): -1%
growth inhibition ([11]; at 3.7 µM): 0%
growth inhibition ([11]; at 11.0 µM): 91% (active)
growth inhibition ([11]; at 33.0 µM): 98% (active)
growth inhibition ([11]; at 100.0 µM): 99% (active)
growth inhibition ([12]; at 1.2 µM): -1%
growth inhibition ([12]; at 3.7 µM): -3%
growth inhibition ([12]; at 11.0 µM): 30%
growth inhibition ([12]; at 33.0 µM): 99% (active)
growth inhibition ([12]; at 100.0 µM): 99% (active)
growth inhibition ([13]; at 1.2 µM): -3%
growth inhibition ([13]; at 3.7 µM): 0%
growth inhibition [13, 15]: 79% (active)
growth inhibition ([13]; at 11.0 µM): 94% (active)
growth inhibition ([13]; at 33.0 µM): 99% (active)
growth inhibition [13, 16]: 99% (active)
growth inhibition ([13]; at 50.0 µM): 56.3%
growth inhibition ([13]; at 100.0 µM): 99% (active)
growth inhibition ([1]; at 1.2 µM): -3%
growth inhibition ([1]; at 3.7 µM): -3%
growth inhibition [1, 15]: 9%
growth inhibition ([1]; at 11.0 µM): 87% (active)
growth inhibition ([1]; at 33.0 µM): 98% (active)
growth inhibition [1, 16]: 100% (active)
growth inhibition ([1]; at 50.0 µM): 54.7%
growth inhibition ([1]; at 100.0 µM): 99% (active)
growth inhibition ([14]; at 1.2 µM): 0%
growth inhibition ([14]; at 3.7 µM): 13%
growth inhibition ([14]; at 11.0 µM): 99% (active)
growth inhibition ([14]; at 33.0 µM): 99% (active)
growth inhibition ([14]; at 100.0 µM): 99% (active)
growth inhibition [2, 15]: 23%
growth inhibition [2, 16]: 100% (active)
growth inhibition ([2]; at 50.0 µM): 58.5%
growth inhibition ([3]; at 1.2 µM): -6%
growth inhibition ([3]; at 3.7 µM): -5%
growth inhibition ([3]; at 11.0 µM): 98% (active)
growth inhibition ([3]; at 33.0 µM): 99% (active)
growth inhibition ([3]; at 100.0 µM): 98% (active)
growth inhibition [4, 15]: 17%
growth inhibition [4, 16]: 98% (active)
growth inhibition ([4]; at 50.0 µM): 99.5% (active)
growth inhibition ([5]; at 1.2 µM): -3%
growth inhibition ([5]; at 3.7 µM): -6%
growth inhibition [5, 15]: 17%
growth inhibition ([5]; at 11.0 µM): 98% (active)
growth inhibition ([5]; at 33.0 µM): 99% (active)
growth inhibition [5, 16]: 99% (active)
growth inhibition ([5]; at 50.0 µM): 62.1%
growth inhibition ([5]; at 100.0 µM): 99% (active)
growth inhibition ([6]; at 1.2 µM): 0%
growth inhibition ([6]; at 3.7 µM): -3%
growth inhibition ([6]; at 11.0 µM): 97% (active)
growth inhibition ([6]; at 33.0 µM): 99% (active)
growth inhibition ([6]; at 100.0 µM): 99% (active)
growth inhibition ([7]; at 1.2 µM): -2%
growth inhibition ([7]; at 3.7 µM): 0%
growth inhibition ([7]; at 11.0 µM): 90% (active)
growth inhibition ([7]; at 33.0 µM): 99% (active)
growth inhibition ([7]; at 100.0 µM): 99% (active)
growth inhibition ([8]; at 1.2 µM): -1%
growth inhibition ([8]; at 3.7 µM): 0%
growth inhibition ([8]; at 11.0 µM): 96% (active)
growth inhibition ([8]; at 33.0 µM): 99% (active)
growth inhibition ([8]; at 100.0 µM): 99% (active)
growth inhibition [9, 15]: 59%
growth inhibition [9, 16]: 99% (active)
growth inhibition ([9]; at 50.0 µM): 51.5%
growth inhibition ([10]; at 1.2 µM): 1%
growth inhibition ([10]; at 3.7 µM): 4%
growth inhibition ([10]; at 11.0 µM): 91% (active)
growth inhibition ([10]; at 33.0 µM): 99% (active)
growth inhibition ([10]; at 100.0 µM): 99% (active)

Cc1ccccc1NC(=O)Cc1csc(N/N=C2\NC(=O)/C(=C/c3cccc([N+](=O)[O-])c3)S2)n1
growth inhibition ([11]; at 1.2 µM): 2%
growth inhibition ([11]; at 3.7 µM): 5%
growth inhibition ([11]; at 11.0 µM): 13%
growth inhibition ([11]; at 33.0 µM): 24%
growth inhibition ([11]; at 100.0 µM): 49%
growth inhibition ([12]; at 1.2 µM): 3%
growth inhibition ([12]; at 3.7 µM): 6%
growth inhibition ([12]; at 11.0 µM): 4%
growth inhibition ([12]; at 33.0 µM): 11%
growth inhibition ([12]; at 100.0 µM): 26%
growth inhibition ([13]; at 1.2 µM): -4%
growth inhibition ([13]; at 3.7 µM): -11%
growth inhibition [13, 15]: 8%
growth inhibition ([13]; at 11.0 µM): -6%
growth inhibition ([13]; at 33.0 µM): 24%
growth inhibition [13, 16]: 10%
growth inhibition ([13]; at 50.0 µM): 64.1%
growth inhibition ([13]; at 100.0 µM): 50%
growth inhibition ([1]; at 1.2 µM): 4%
growth inhibition ([1]; at 3.7 µM): 2%
growth inhibition [1, 15]: 8%
growth inhibition ([1]; at 11.0 µM): 5%
growth inhibition ([1]; at 33.0 µM): 12%
growth inhibition [1, 16]: 13%
growth inhibition ([1]; at 50.0 µM): 32.1%
growth inhibition ([1]; at 100.0 µM): 23%
growth inhibition ([14]; at 1.2 µM): 4%
growth inhibition ([14]; at 3.7 µM): 2%
growth inhibition ([14]; at 11.0 µM): 8%
growth inhibition ([14]; at 33.0 µM): 16%
growth inhibition ([14]; at 100.0 µM): 22%
growth inhibition [2, 15]: -1%
growth inhibition [2, 16]: 22%
growth inhibition ([2]; at 50.0 µM): 79% (active)
growth inhibition ([3]; at 1.2 µM): 0%
growth inhibition ([3]; at 3.7 µM): 0%
growth inhibition ([3]; at 11.0 µM): -4%
growth inhibition ([3]; at 33.0 µM): 1%
growth inhibition ([3]; at 100.0 µM): 17%
growth inhibition [4, 15]: -16%
growth inhibition [4, 16]: 28%
growth inhibition ([4]; at 50.0 µM): 21.6%
growth inhibition ([5]; at 1.2 µM): -1%
growth inhibition ([5]; at 3.7 µM): -1%
growth inhibition [5, 15]: -25%
growth inhibition ([5]; at 11.0 µM): 0%
growth inhibition ([5]; at 33.0 µM): 15%
growth inhibition [5, 16]: 69%
growth inhibition ([5]; at 50.0 µM): 66.2%
growth inhibition ([5]; at 100.0 µM): 32%
growth inhibition ([6]; at 1.2 µM): 2%
growth inhibition ([6]; at 3.7 µM): 3%
growth inhibition ([6]; at 11.0 µM): 5%
growth inhibition ([6]; at 33.0 µM): 17%
growth inhibition ([6]; at 100.0 µM): 46%
growth inhibition ([7]; at 1.2 µM): 1%
growth inhibition ([7]; at 3.7 µM): 4%
growth inhibition ([7]; at 11.0 µM): 6%
growth inhibition ([7]; at 33.0 µM): 20%
growth inhibition ([7]; at 100.0 µM): 51%
growth inhibition ([8]; at 1.2 µM): 5%
growth inhibition ([8]; at 3.7 µM): 6%
growth inhibition ([8]; at 11.0 µM): 8%
growth inhibition ([8]; at 33.0 µM): 40%
growth inhibition ([8]; at 100.0 µM): 70% (active)
growth inhibition ([10]; at 1.2 µM): -2%
growth inhibition ([10]; at 3.7 µM): -3%
growth inhibition ([10]; at 11.0 µM): 6%
growth inhibition ([10]; at 33.0 µM): 32%
growth inhibition ([10]; at 100.0 µM): 59%
